According to PubChem BioAssay:
Active and inactive are the calls of the source.

How the values were obtained:
[1] = tested on: Human papillomavirus type 1a protein E7 (residues 44-93); experiment: HPV1a E7 fragment binders on microarrays, primary screen, biochemical, small-molecule microarray, residues 44-93, 635 nm fluorescence (AID 1108); conditions: small-molecule microarray binding, fluorescence 635 nm; higher = more signal;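 further: E7 fragment applied at 1 µg/mL in TBST for 1 h at 4 C; score combines spot fluorescence with its signal to noise ratio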
[2] = modulators of HCV replicon luciferase signal, primary screen, HCV replication inhibitor project, Huh7 cells, luciferase reporter (AID 1109); conditions: 48 h, higher = more signal;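 further: huh7 hepatoma cells harbouring a luciferase neomycin HCV replicon reporter; luciferase luminescence as measure of HCV replicon replication; test concentration not given here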
[3] = biological target: Left-right determination factor 2 (Homo sapiens) (UniProt O00292); experiment: LEFTY2 binders on small-molecule microarrays, primary screen, biochemical, small-molecule microarray, 635 nm fluorescence scan (AID 1110); conditions: LEFTY2 binding, higher = more signal
Sequence of Left-right determination factor 2 (Homo sapiens) (O00292 whole entry, looked up): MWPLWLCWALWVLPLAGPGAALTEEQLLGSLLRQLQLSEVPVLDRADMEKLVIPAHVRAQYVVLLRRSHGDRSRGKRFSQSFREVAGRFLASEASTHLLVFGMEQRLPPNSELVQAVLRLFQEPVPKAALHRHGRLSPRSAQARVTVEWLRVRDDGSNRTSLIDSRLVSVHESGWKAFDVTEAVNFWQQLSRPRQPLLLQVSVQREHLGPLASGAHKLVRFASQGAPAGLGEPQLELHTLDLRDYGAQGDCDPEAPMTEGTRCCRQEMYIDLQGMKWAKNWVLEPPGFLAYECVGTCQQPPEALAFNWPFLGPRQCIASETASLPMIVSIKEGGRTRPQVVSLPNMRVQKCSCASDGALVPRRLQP

[4] = biological target: Calmodulin-1 (Homo sapiens) (UniProt P0DP23); experiment: CALM1 binders on microarrays, EGTA buffer, profiling panel, biochemical, small-molecule microarray, Cy5-labelled CALM1 (AID 1111); conditions: Cy5-CALM1 binding fluorescence, higher = more signal;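 further: labelled calmodulin applied in Tris saline Tween buffer holding calcium plus EGTA and DTT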
[5] = biological target: Calmodulin-1 (Homo sapiens) (UniProt P0DP23); experiment: calcium-bound CALM1 binders on microarrays, profiling panel, artefact control for SMM control-protein annotation, biochemical, small-molecule microarray, Cy5-labelled CALM1, plus calcium (AID 1112); conditions: Cy5-CALM1 binding fluorescence, higher = more signal;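 further: score merges spot fluorescence with signal to noise from triplicate slides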
[6] = small-molecule microarray binders of probe aWnt5a, primary screen, biochemical, biotinylated probe, 635/667 nm fluorescence (AID 1113); conditions: higher = more signal;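 further: score merges 667 nm fluorescence intensity with signal-to-noise per printed feature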
[7] = small-molecule microarray binders of probe aShh, primary screen, biochemical, biotinylated probe, 635/667 nm fluorescence (AID 1114); conditions: higher = more signal;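 further: probe is biotin-labelled aShh protein from a stem cell growth factor screen; measures binding of labelled protein to compounds printed on the slide; score merges feature fluorescence at 667 nm with signal-to-noise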
[8] = small-molecule microarray binders of probe aNog, primary screen, biochemical, biotinylated probe, 635/667 nm fluorescence (AID 1115); conditions: higher = more signal;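 further: probe is biotinylated aNog protein used at 0.15 µg/mL for 1 h at 4 C; z-score combines 667 nm fluorescence of each spot with its signal to noise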
[9] = biological target: Torsin-1A-interacting protein 1 (Homo sapiens) (UniProt Q5JTV8); experiment: LAP1 binders from COS7 cell lysate, primary screen, small-molecule microarray, 635/667 nm fluorescence (AID 1116); conditions: COS7-hLAP1 lysate binding, 635 nm fluorescence, higher = more signal
Sequence of Torsin-1A-interacting protein 1 (Homo sapiens) (Q5JTV8 whole entry, looked up): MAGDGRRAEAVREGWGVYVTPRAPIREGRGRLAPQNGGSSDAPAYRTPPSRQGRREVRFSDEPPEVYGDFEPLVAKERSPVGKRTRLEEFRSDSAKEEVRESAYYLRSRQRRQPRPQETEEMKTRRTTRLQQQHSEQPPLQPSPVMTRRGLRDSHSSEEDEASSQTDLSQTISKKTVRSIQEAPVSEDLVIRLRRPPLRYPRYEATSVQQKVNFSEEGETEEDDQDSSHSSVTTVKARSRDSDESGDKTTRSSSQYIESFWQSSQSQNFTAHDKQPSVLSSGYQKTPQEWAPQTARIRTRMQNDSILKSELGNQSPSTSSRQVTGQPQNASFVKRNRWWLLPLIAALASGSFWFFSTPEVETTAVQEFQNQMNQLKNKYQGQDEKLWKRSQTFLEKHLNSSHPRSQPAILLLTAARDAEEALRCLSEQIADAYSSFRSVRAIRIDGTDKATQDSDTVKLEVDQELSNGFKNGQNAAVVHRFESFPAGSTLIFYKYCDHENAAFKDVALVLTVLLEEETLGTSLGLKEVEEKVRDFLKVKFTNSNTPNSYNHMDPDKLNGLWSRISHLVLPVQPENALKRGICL

[10] = biological target: Alpha-bungarotoxin (Bungarus multicinctus) (UniProt P60615); experiment: alpha-bungarotoxin binders on microarray, profiling panel, artefact control for SMM control protein annotation, biochemical, small-molecule microarray, Alexa647 label, 635/667 nm fluorescence (AID 1117); conditions: alpha-BTX-A647 binding fluorescence, higher = more signal
Sequence of Alpha-bungarotoxin (Bungarus multicinctus) (P60615 whole entry, looked up): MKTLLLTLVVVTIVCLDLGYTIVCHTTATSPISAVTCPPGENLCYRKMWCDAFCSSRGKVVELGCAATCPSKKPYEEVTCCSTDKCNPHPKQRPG

Albumin (Bos taurus) = Albumin (Bos taurus) (UniProt P02769); experiment: bovine serum albumin binders on microarray, profiling panel, artefact control for SMM control protein annotation, biochemical, small-molecule microarray, Alexa647 label, 635/667 nm fluorescence (AID 1118); conditions: BSA-A647 binding, fluorescence 635 nm, higher = more signal;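 further: score merges 667 nm emission intensity and signal-to-noise per printed compound spot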
Sequence of Albumin (Bos taurus) (P02769 whole entry, looked up): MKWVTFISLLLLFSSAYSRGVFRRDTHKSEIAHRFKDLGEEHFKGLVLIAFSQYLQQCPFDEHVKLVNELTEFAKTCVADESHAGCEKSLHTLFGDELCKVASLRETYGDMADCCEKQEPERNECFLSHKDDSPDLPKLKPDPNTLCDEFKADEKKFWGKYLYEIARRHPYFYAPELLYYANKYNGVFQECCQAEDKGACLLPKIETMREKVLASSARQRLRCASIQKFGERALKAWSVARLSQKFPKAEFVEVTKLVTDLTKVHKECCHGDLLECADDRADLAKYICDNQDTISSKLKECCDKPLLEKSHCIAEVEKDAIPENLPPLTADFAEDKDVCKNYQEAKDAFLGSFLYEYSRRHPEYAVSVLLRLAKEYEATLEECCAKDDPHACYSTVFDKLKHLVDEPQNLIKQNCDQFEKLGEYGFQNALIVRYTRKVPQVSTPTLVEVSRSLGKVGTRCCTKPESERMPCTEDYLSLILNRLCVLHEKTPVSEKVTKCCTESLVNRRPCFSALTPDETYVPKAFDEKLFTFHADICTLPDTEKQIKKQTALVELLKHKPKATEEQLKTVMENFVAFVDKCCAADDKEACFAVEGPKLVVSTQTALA

[11] = small-molecule microarray binders of probe aXIP, primary screen, biochemical, NeuroSMM set, 635/667 nm fluorescence (AID 1119); conditions: higher = more signal, called active from +8 up or from −8 down;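 further: probe is the protein aXip251-270 applied at 1 µg/mL to compound-printed slides; binding of probe to printed compounds measured as 667 nm fluorescence plus signal to noise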
[12] = small-molecule binders of probe aNOTCH3, primary screen, biochemical, small-molecule microarray, 635/667 nm fluorescence (AID 1120); conditions: higher = more signal;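 further: probe is a biotin-tagged antibody raised against NOTCH3 rather than NOTCH3 protein; score merges spot fluorescence near 667 nm with spot signal to noise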
[13] = small-molecule binders of probe aNOTCH2, primary screen, biochemical, small-molecule microarray, 635/667 nm fluorescence (AID 1121); conditions: higher = more signal;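 further: score merges feature fluorescence read at 667 nm with its signal to noise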
[14] = biological target: Carbonic anhydrase 2 (Homo sapiens) (UniProt P00918); experiment: CAII small-molecule binders, profiling panel, biochemical, small-molecule microarray, Alexa647-labelled CAII (AID 1122); conditions: CAII-A647 binding fluorescence, higher = more signal
[15] = COS7 lysate on small-molecule microarray, probe aHis, 635 nm (AID 1123); conditions: COS7 cell lysate, fluorescence, higher = more signal;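 further: z-score combines 667nm fluorescence intensity with signal-to-noise per printed compound spot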
[16] = compound binding in COS7 lysate, probe aLAP1, primary screen, cell lysate, small-molecule microarray (AID 1124); conditions: probe aLAP1, fluorescence, higher = more signal;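 further: lysate comes from COS7 cells expressing LAP1 and is applied at 0.3 µg/mL; score merges spot fluorescence near 667 nm with signal-to-noise over triplicate slides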
Sam68 (KHDRBS1) = experiment: Sam68 small-molecule binders, primary screen, biochemical, small-molecule microarray, 635 nm fluorescence (AID 1125); conditions: small-molecule microarray binding, higher = more signal;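 further: score merges 667 nm channel intensity with signal to noise over triplicate slides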
[17] = tested on: Chordin-like protein 2 (CHRDL2); experiment: CHRDL2 small-molecule binders, primary screen, biochemical, small-molecule microarray, 635 nm fluorescence (AID 1126); conditions: small-molecule microarray binding, fluorescence 635 nm; higher = more signal;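 further: printed compound slides probed with Chrdl2 protein at 4 µg/mL for 1 h at 4 C; score merges 667 nm emission intensity with signal to noise over three replicate slides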
[18] = biological target: Concanavalin-A (Canavalia ensiformis) (UniProt P02866); experiment: ConA small-molecule binders, primary screen, artefact control for SMM control protein annotation, biochemical, small-molecule microarray, Alexa647 label, 635 nm (AID 1127); conditions: ConA-A647 binding fluorescence, higher = more signal;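 further: z combines 667 nm emission intensity with signal-to-noise across three replicate slides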
Sequence of Concanavalin-A (Canavalia ensiformis) (P02866 whole entry, looked up): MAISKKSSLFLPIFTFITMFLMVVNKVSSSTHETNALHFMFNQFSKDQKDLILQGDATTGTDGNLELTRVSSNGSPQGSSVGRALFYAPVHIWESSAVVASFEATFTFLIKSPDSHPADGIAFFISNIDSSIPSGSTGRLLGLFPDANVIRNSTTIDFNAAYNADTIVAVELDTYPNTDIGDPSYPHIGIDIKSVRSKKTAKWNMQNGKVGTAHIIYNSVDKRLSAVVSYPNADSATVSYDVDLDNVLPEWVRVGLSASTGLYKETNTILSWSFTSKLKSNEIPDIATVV

Row | SMILES | composite z-score [1] | z-score [2] | composite z-score [3] | composite z-score [4] | composite z-score [5] | composite z-score [6] | composite z-score [7] | composite z-score [8] | composite z-score [9] | composite z-score [10] | composite z-score (Albumin (Bos taurus)) | composite Z-score [11] | composite z-score [12] | composite z-score [13] | composite z-score [14] | composite z-score [15] | composite z-score [16] | composite z-score (Sam68 (KHDRBS1)) | composite z-score [17] | composite z-score [18]
1 | C=CCNC(=O)[C@H]1[C@@H]2C(=O)O[C@@H](c3ccccc3)[C@@H](c3ccccc3)N2[C@@H](c2ccc(O)cc2)[C@]12C(=O)Nc1ccc(C#CC3(O)CCCCCC3)cc12 | 0.903 | -0.979 | 0.405 | 0.823 | 0.215 | -0.036 | 0.0358 | 0.557 | 0.854 | 0.448 | 0.201 | -0.005 (inactive) | 0.0961 | -0.0695 | 0.714 | 2.11 | 0.355 | 1.1 | 0.215 | 0.556
2 | C=CC[C@]1(C(=O)O)COC(c2ccc(OCCCO)cc2)=N1 | 0.549 | 0.183 | 0.268 | 0.0295 | 0.47 | -0.0203 | -0.138 | -0.419 | -0.0942 | 0.291 | 0.157 | 0.0512 (inactive) | -0.0967 | -0.222 | 0.969 | 1.14 | 0.308 | 0.343 | 0.422 | -0.427
3 | CCCCCCCCCCC(O)C1C=CC2C(=O)N(C)C(=O)C2N1NC(=O)OC(C)(C)C (stereo not given) | 1.17 | -2.54 | 0.186 | 1.41 | 0.953 | -0.0684 | 0.445 | 0.3 | -0.122 | 0.294 | 0.682 | 0.245 (inactive) | -0.0077 | -0.124 | 0.344 | 1.24 | -0.45 | 0.717 | -0.409 | 1.12
4 | CN(C)CCCNC(=O)[C@@]1(c2ccc([N+](=O)[O-])cc2)CC(=O)N(CC23CC4CC(CC(C4)C2)C3)[C@@H]1c1ccc(CO)cc1I | 1.39 | -3.54 | 0.703 | 0.307 | -0.0622 | 0.0668 | 0.462 | 0.192 | 1.27 | 1.15 | 0.685 | -0.729 (inactive) | 0.095 | -0.0877 | 0.511 | 2.86 | 0.457 | 1.28 | 0.731 | 1.14
5 | COC(=O)[C@@]1(Cc2ccc(F)cc2)[C@H]2c3cc(C(=O)N4CCCC4)n(CCc4ccc(O)c(O)c4)c3C[C@H]2CN1C(=O)c1ccccc1 | -0.369 | -1.79 | -0.772 | 0.765 | 0.694 | 0.752 | 2.04 | 2.27 | 0.661 | -0.125 | 0.601 | 0.41 (inactive) | 1.26 | 0.89 | 0.83 | 1.83 | 0.543 | -1.03 | -0.113 | -0.697
6 | COC(=O)[C@@]1(Cc2ccc(OC)cc2)[C@@H]2C(=CC(=O)[C@H]2CC(=O)C(=O)N(C)C)CN1C(=O)c1ccccc1 | 1.42 | -2.8 | -0.195 | 2.21 | 0.775 | 0.268 | 0.1 | 2.25 | 0.755 | 0.923 | 0.982 | -0.0238 (inactive) | 0.848 | 0.358 | 0.777 | 2.47 | 0.536 | 1.31 | -0.501 | 1.11
7 | C=CCC(OC(C)=O)[C@@H]1[C@@H](N(Cc2ccc(-c3cccc(C(F)(F)F)c3)o2)C(=O)c2ccc(-c3ccccc3)cc2)c2cc(OCCCO)ccc2N1C(=O)c1ccc2ccccc2n1 (stereo not given in full) | -0.252 | 0.177 | -0.122 | -0.227 | 0.623 | 0.0437 | 0.112 | -0.139 | -0.2 | -0.386 | -0.267 | -0.219 (inactive) | -0.0077 | 0.357 | -0.232 | 0.266 | -0.154 | -0.734 | 0.198 | -0.458
8 | CCOC(=O)[C@H]1[C@@H]2C(=O)N3CCC[C@H]3[C@H](O[Si](C(C)C)(C(C)C)C(C)C)[C@H]2C=C2CCN(S(=O)(=O)c3ccc(C)cc3)C[C@H]21 | 1.28 | -3.6 | 0.637 | 0.791 | -0.185 | -0.0379 | 0.0815 | -0.709 | 0.694 | 0.962 | 0.603 | 0.156 (inactive) | 0.0208 | -0.112 | 0.481 | 1.15 | 0.171 | 1.3 | 0.484 | 1.12
9 | CN(C)C(=O)[C@]1(CCS(=O)(=O)c2ccccc2)N=C(c2ccc(OCCCO)cc2)O[C@@H]1c1ccccc1N=[N+]=[N-] | 1.5 | 0.0131 | 0.814 | 1.79 | 0.291 | 0.119 | 0.254 | 1.9 | 2.28 | 1 | 0.963 | -0.0275 (inactive) | 0.545 | 0.111 | 0.689 | 2.93 | 0.108 | 1.29 | 0.555 | 1.16
10 | CN1C(=O)C2C=CC(C(O)C#Cc3ccccc3)N(Nc3ccccc3)C2C1=O (stereo not given) | 1.45 | 0.234 | 0.302 | 1.18 | 0.533 | 0.0381 | -0.0243 | 1.35 | 1.11 | 1.35 | 1.03 | -0.0662 (inactive) | 0.405 | 0.0363 | 0.663 | 2.96 | 0.553 | 1.35 | -0.0655 | 1.09
